Assay outcomes deposited in PubChem BioAssay by several laboratories.
PG9 Ab binder – small molecules binding HIV-1 gp120 antibody PG9; inhibition, % at 6.7 µM; TR-FRET gp120-PG9 antibody binding; AID 624416; actives 0.43% (n = 360,000); in the data active = inhibition above about 8.5%
PKA-R2B activ – activates the human PKA-R2B holoenzyme complex | activation, % at 11.4 µM | actives 0.079% (n = 340,000) | PKA-R2B holoenzyme dissociation, Cy5-IP20 fluorescence polarization; R2B truncated from residue 108, S112A mutant; 0% DMSO only, 100% 113 µM cGMP;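 active = activation above a cutoff set at the mean over all compounds plus 3 SD, cut at about 18% in these data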;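 also: higher means more holoenzyme dissociation and a rise in polarization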
Rev-erbA mod – modulators of human Rev-erb alpha DNA binding. activity, % at 10 µM. actives 0.79% (n = 370,000). AID 1259318. Rev-erbα–FITC-DNA binding, fluorescence polarization, 90 min. P20393;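 active = activity above about 14%, limit read from the data; passing the limit was not always enough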;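 also: 0% = DMSO wells with 35 nM protein and 100% = DMSO wells with 750 nM protein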
Target sequence (P20393 whole entry, looked up): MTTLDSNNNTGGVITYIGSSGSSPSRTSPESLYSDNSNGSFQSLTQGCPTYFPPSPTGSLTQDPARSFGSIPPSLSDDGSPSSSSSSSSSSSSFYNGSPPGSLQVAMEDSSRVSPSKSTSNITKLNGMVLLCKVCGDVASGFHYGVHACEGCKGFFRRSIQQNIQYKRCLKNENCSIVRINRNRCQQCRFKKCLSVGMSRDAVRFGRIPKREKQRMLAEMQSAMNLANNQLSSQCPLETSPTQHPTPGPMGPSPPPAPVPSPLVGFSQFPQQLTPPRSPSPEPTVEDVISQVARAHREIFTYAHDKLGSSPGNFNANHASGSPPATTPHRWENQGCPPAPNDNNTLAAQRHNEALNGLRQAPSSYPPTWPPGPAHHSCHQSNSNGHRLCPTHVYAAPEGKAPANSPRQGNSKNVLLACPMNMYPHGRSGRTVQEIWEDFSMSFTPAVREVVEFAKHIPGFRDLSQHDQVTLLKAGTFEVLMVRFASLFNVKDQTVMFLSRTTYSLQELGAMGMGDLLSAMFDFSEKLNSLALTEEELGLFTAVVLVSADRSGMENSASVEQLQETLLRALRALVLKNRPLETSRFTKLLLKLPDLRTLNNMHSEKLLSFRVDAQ
PKA-R1A activ – activators of PKA-R1A complex; P00514+P68181; activation, % at 11.4 µM; PKA-R1A dissociation, Cy5-IP20 fluorescence polarization; scaled: DMSO 0%, 113 µM cGMP 100%; actives 0.083% (n = 340,000); AID 504707;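 active = percent activation above the mean of all tested compounds plus 3 SD, cut at about 19% in these data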;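 also: higher means more PKAc released from R1A so a rise in polarization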
R2B FP artifact – counter-screen for PKA-R2B activators: fluorescence polarization artifacts; activation, % at 11.4 µM; actives 6% (n = 270); FP artifact counterscreen; AID 504796; shares compounds with PKA-R2B activ; in the data active = activation above about 20%;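 also: Cy5 labelled IP20 peptide probe with compound but no PKA protein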
PKA-R2B act conf – confirmation of human PKA-R2B complex activators; actives 9% (n = 270); activation, % at 11.4 µM; fluorescence polarization, activation; shares compounds with PKA-R2B activ; in the data active = activation above about 19%
* marks the source's active call; other numbers are inactive results; i = inactive; / = no result shown; + = active, no number; ! = not active in a repeat. Hits are enriched below; roughly 1.2% of the tested compounds scored in any of these assays.

SMILES | PG9 Ab binder | PKA-R2B activ | Rev-erbA mod | PKA-R1A activ | R2B FP artifact | PKA-R2B act conf
O=C(O)C1(C(=O)O)CCC1 | -2.5 | + | 2.3 | i | i | i
O=C(N/N=C/c1cc(O)ccc1[N+](=O)[O-])c1ccc2c(c1)OCCO2 | -3.7 | 19.5* | 0.9 | -1.1 | 5.3 | -0.1
COc1cccc(NC(=O)C(=O)NCCCN2CCCC2=O)c1 | 0.6 | 20.3* | -5.8 | 8.7 | 2.3 | 1.7
COC(=O)C[C@@H]1CC[C@H]2[C@H](COc3ccc(NC(=O)C4CCC4)cc3C(=O)N2C)O1 | / | / | -4.4 | / | / | /
CCC(=O)Nc1sc2c(c1C(N)=O)CCC2 | 0.1 | 22.1* | 1.1 | 4.0 | 1.4 | 0.1
CCCCCCCCCCCCCCCC[N+](C)(C)CCN(Cc1ccc(OC)cc1)c1ncccn1 | / | 30.0* | / | -4.2 | -1.4 | 35.6*
O=C(CSC1=NCCS1)N1CCCC1 | 1.2 | 21.5* | 4.9 | -0.5 | 2.2 | -1.6
Cc1ccc(-n2c(C)nc3oc4ccccc4c(=O)c3c2=O)cc1 | 2.6 | 3.0 | -35.8 | -7.6 | / | /
CC(C(=O)O)c1ccc(-c2ccccc2)c(F)c1 (stereo not given) | -0.6 | 20.6*! | -5.9 | -7.9 | 0.4 | 5.4
CCn1c(SCc2nc3scc(-c4ccccc4)c3c(=O)[nH]2)nnc1-c1ccc(Cl)cc1 | 0.1 | 19.7* | -8.2 | -2.0 | -2.3 | -2.5
CC(=O)OCC(=O)[C@@]12OC(C)(C)O[C@@H]1CC1C3C[C@H](F)C4=CC(=O)C=C[C@]4(C)[C@@]3(F)[C@@H](O)C[C@@]12C (stereo not given in full) | / | / | 2.1 | / | / | /
S=C(Nc1ccccc1)OCCN1CCCC12CCC(c1ccccc1)CC2 (stereo not given) | / | / | -1.0 | / | / | /
Cc1ccc2nc(-c3ccc(NC(=O)CNC4CC4)cc3)sc2c1 | 1.8 | -5.5 | -1.4 | -5.8 | / | /
CC(=O)CSc1ncnc2sc3c(c12)CCC3 | -1.9 | 4.7 | -6.4 | -2.5 | / | /
COc1ccc(OC)c(C(=O)c2coc3ccc(OC(C)=O)cc23)c1 | 0.2 | 21.3* | 0.5 | 2.8 | 2.6 | 0.0
O=c1[nH]c2ccc(S(=O)(=O)N3CCCC3)cc2o1 | / | / | -1.1 | / | / | /
CC(C)CNS(=O)(=O)/C=C/c1ccccc1CNC(=O)OC(C)(C)C | / | / | -0.6 | / | / | /
COc1ccc(OC)c(S(=O)(=O)Nc2ccc(C(=O)Nc3cc(C)on3)cc2)c1 | / | / | -6.4 | / | / | /
COC(=O)[C@H](CC(C)C)N(CCCc1cn(Cc2ccccc2)nn1)S(=O)(=O)c1ccc(F)cc1Br | / | / | 3.4 | / | / | /
O=C(c1ccc(F)cc1)n1ccc2ccc(-c3ccc4ccn(Cc5ccccc5)c4c3)cc21 | / | / | 8.7 | / | / | /
CC(C)OC(=O)CSc1nnc(-c2ccc(C(C)(C)C)cc2)n1N | 1.2 | 19.1* | 10.5 | -0.4 | -1.4 | 3.3
O=C(c1ccc(Cl)cc1)[C@@H]1[C@@H]2C(=O)N(c3ccccc3)C(=O)[C@@H]2C2c3ccccc3C=NN21 (stereo not given in full) | 0.0 | 25.8* | 6.9 | -1.3 | 4.2 | 0.0
O=S(=O)(NC1CCCC1)c1ccc(S(=O)(=O)N(Cc2cccs2)CC2CCCO2)cc1 (stereo not given) | -0.7 | 19.5* | 1.1 | 4.7 | 0.2 | 0.6
Cc1ccc2nc(SCC(=O)O)nc(C)c2c1 | -0.3 | 20.2* | -3.5 | 6.9 | 2.5 | 2.0
CCOc1ccc(OCc2cccc(C(=O)O)c2)cc1 | 1.4 | 20.2* | -1.6 | -10.7 | 3.1 | 2.2
SMILES | PG9 Ab binder | PKA-R2B activ | Rev-erbA mod | PKA-R1A activ | R2B FP artifact | PKA-R2B act conf
Cc1cnc(NC(=O)CC2OC(=O)c3ccccc32)s1 (stereo not given) | -1.7 | 19.4* | 0.1 | -4.1 | 3.0 | 1.2
COc1ccc(S[C@]2(C(=O)N3CCN(c4ncccn4)CC3)CC(=O)N(c3ccc4ccccc4c3)[C@@H]2c2ccc(OC)cc2)cc1 | / | / | 4.1 | / | / | /
COC(=O)c1cc2ccccn2c2c(C(=O)OC)c(C(=O)OC)cc1-2 | -19.1 | 2.0 | 2.4 | -0.7 | / | /
CC(Oc1ccc(Br)cc1)c1nc2c3ccccc3nc(=S)n2[nH]1 (stereo not given) | -2.1 | 9.1 | 8.4 | -7.1 | / | /
CCOc1ccccc1NC(=O)C(OC(=O)c1ccc(CC)cc1)c1ccccc1 (stereo not given) | -1.2 | 19.2* | -3.7 | 1.2 | 0.6 | 1.0
CCOC(=O)[C@@]12CCCC=C1N(CCc1ccc(Cl)cc1)C(=O)[C@H]2CC(=O)N1CCN(C(=O)c2ccco2)CC1 | / | / | -9.1 | / | / | /
Cc1ccc(N=Cc2c(O)[nH]c3ccccc23)c([N+](=O)[O-])c1 | -2.8 | 19.4* | -33.1 | 3.0 | 2.9 | 0.7
O=C1CC2(CCCC2)CC(=O)N1CCCCN1CCN(c2ncccn2)CC1 | -2.1 | 23.3* | -4.5 | 11.7 | 2.1 | 0.1
Cc1nc(N)c(C#N)c(-c2cccnc2)c1-c1ccccc1 | 6.0 | -5.0 | 2.0 | 3.0 | / | /
CC#CC(=O)NCC1(N(C)Cc2ccccc2)Cc2ccccc2C1 | -0.4 | 18.5* | 1.4 | 4.9 | 5.6 | 1.6
Fc1ccc(-c2cc(-c3nnc4sc(Cc5cccs5)nn34)[nH]n2)cc1 | / | / | 4.2 | / | / | /
O=C(OCc1ccc(F)cc1)c1cc(=O)c2ccccc2o1 | -0.3 | 20.6* | -5.1 | 5.8 | 1.2 | 4.0
Cc1cccc[n+]1C1C(c2ccccc2)C(C#N)=C(C(=C=[N-])C#N)NC1(O)C1CC1 (stereo not given) | / | -3.3 | / | -5.5 | / | /
COc1ccc(OC)c(-c2cc(-c3cccnc3)nc(N)c2C#N)c1 | 1.9 | 19.1* | 5.2 | 0.2 | -0.3 | 0.8
Cc1onc(-c2ccccc2)c1C(=O)N[C@H]1C(=O)N2[C@@H]1SC(C)(C)[C@@H]2C(=O)O | / | / | 8.3 | / | / | /
CC(CCC(=O)O)[C@H]1CCC2C3C(=O)C[C@@H]4CC(=O)CC[C@]4(C)C3CC(=O)[C@@]21C (stereo not given in full) | / | / | 2.7 | / | / | /
N#Cc1c(SCC(N)=O)nc2c(c1-c1ccc(O)cc1)CCCC2 | -0.1 | -0.1 | 2.4 | 3.0 | / | /
Cc1ccccc1-n1c(SCC(=O)N/N=C/C=C/c2ccccc2[N+](=O)[O-])nc2ccccc2c1=O | 0.4 | 20.7* | 6.1 | -5.5 | -1.4 | -4.7
NC(=O)CC(NC(=O)c1ccc(Br)cc1)c1ccc(N2CCC(Cc3ccccc3)CC2)c([N+](=O)[O-])c1 (stereo not given) | -0.5 | 18.5* | 6.7 | -0.6 | 9.8 | 10.8
O=S1(=O)c2ccc(N3CCCC3)cc2Oc2ccccc2CN1Cc1cn(Cc2ccc(Cl)cc2)nn1 | / | / | 3.3 | / | / | /
